PubChem BioAssay (NCI)
This is part of a sample that, as a whole, favours compounds with a hit. Of some 79,000 tested, about 15% had one in any assay. Values without a mark were called inactive. Activity calls are given as the source filed them. Cut-off read from the data, not from the text of the source: active = growth inhibition above about 70%; inactive = the rest.

Tests used:
[1] = NCI Yeast Anticancer Drug Screen. Data for the rad50 strain (AID 155);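 note: 0% = growth of vehicle-only cultures of the same strain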; conditions: S. cerevisiae rad50 strain growth inhibition, stronger effect = higher value
Outline: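 Relative growth inhibition (compound vs vehicle) was measured in yeast with a defined repair-gene alteration.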

[2] = NCI Yeast Anticancer Drug Screen. Data for the mec2-1 strain (AID 157); conditions: S. cerevisiae mec2-1 strain, stronger effect = higher value
Outline: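 mec2-1 yeast strain, carrying an alteration in DNA damage repair or cell cycle control, was exposed to compounds; growth inhibition was measured relative to vehicle-treated controls.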

[3] = NCI Yeast Anticancer Drug Screen. Data for the sgs1 mgt1 strain (AID 161);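 note: 0% = growth of cultures given vehicle only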; conditions: S. cerevisiae sgs1 mgt1 strain, stronger effect = higher value
Outline: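 Percent growth inhibition was derived by comparing compound-exposed mutant yeast with vehicle-exposed cultures. The strain carries alterations in DNA damage repair.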

[4] = NCI Yeast Anticancer Drug Screen. Data for the cln2 rad14 strain (AID 165);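 note: 0% = growth equal to vehicle treated cultures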; conditions: S. cerevisiae cln2 rad14 strain, stronger effect = higher value
Outline: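 Yeast carrying cln2 and rad14 alterations (cell cycle control and DNA damage repair) were exposed to compounds. Growth inhibition was measured against vehicle-treated controls.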

[5] = NCI Yeast Anticancer Drug Screen. Data for the bub3 strain (AID 167); conditions: S. cerevisiae bub3 mutant strain, stronger effect = higher value
Outline: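 Screening used yeast with an engineered genetic alteration affecting cell cycle control. Compound-exposed cultures were compared with vehicle cultures, and reduced growth was taken as inhibition.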

[6] = NCI Yeast Anticancer Drug Screen. Data for the mlh1 rad18 strain (AID 175); conditions: S. cerevisiae mlh1 rad18 strain growth inhibition, stronger effect = higher value
Outline: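 Growth inhibition of the yeast strain was measured after compound exposure and expressed relative to vehicle-treated controls. The strain carries defined defects in DNA damage repair.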

[7] = at 5.0 µM (retest, dose inferred, filed as 0.5)
[8] = at 50.0 µM (retest, dose inferred, filed as 5.0)

Which results are given for `CC(CN(C)C)C(/C=C/c1ccccc1)=N\NC(=O)c1ccccc1` (configuration not stated)?
growth inhibition [1, 7]: -14%; growth inhibition [1, 8]: 3%; growth inhibition ([1]; at 50.0 µM): 3.15%; growth inhibition [2, 7]: -7%; growth inhibition [2, 8]: -7%; growth inhibition ([2]; at 50.0 µM): 13.1%; growth inhibition [3, 7]: -4%; growth inhibition [3, 8]: 3%; growth inhibition ([3]; at 50.0 µM): 3.05%; growth inhibition [4, 7]: -11%; growth inhibition [4, 8]: -4%; growth inhibition ([4]; at 50.0 µM): 3.15%; growth inhibition [5, 7]: -3%; growth inhibition [5, 8]: -11%; growth inhibition ([5]; at 50.0 µM): -18.4%; growth inhibition [6, 7]: 2%; growth inhibition [6, 8]: 11%; growth inhibition ([6]; at 50.0 µM): -3.6%

Which results are given for `COc1ccc2nc3cc(Cl)ccc3c(Nc3ccc(S(N)(=O)=O)cc3)c2c1`?
growth inhibition [1, 7]: 0%; growth inhibition [1, 8]: 17%; growth inhibition ([1]; at 50.0 µM): 37.5%; growth inhibition [2, 7]: 0%; growth inhibition [2, 8]: 9%; growth inhibition ([2]; at 50.0 µM): -11.4%; growth inhibition [3, 7]: 0%; growth inhibition [3, 8]: 5%; growth inhibition ([3]; at 50.0 µM): -6.05%; growth inhibition [4, 7]: 9%; growth inhibition [4, 8]: 3%; growth inhibition ([4]; at 50.0 µM): -8.25%; growth inhibition [5, 7]: -1%; growth inhibition [5, 8]: 2%; growth inhibition ([5]; at 50.0 µM): -11.4%; growth inhibition [6, 7]: 1%; growth inhibition [6, 8]: 2%; growth inhibition ([6]; at 50.0 µM): -6.5%

For `COc1ccc(C(c2cc3c(cc2O)OCO3)N2CCOCC2)c(OC)c1OC` (configuration not stated), which growth inhibition [1, 7] is on record?
Its growth inhibition is 4%.

And the growth inhibition [1, 8]?
Its growth inhibition is 96% (active).

What about the growth inhibition ([1]; at 50.0 µM) of the same molecule?
Its growth inhibition is 95.5% (active).

What about the growth inhibition [2, 7] of the same molecule?
The growth inhibition was 4%.

And the growth inhibition [2, 8]?
The growth inhibition was 97% (active).

And the growth inhibition ([2]; at 50.0 µM)?
The growth inhibition was 99.6% (active).

And the growth inhibition [3, 7]?
The growth inhibition was 0%.

What about the growth inhibition [3, 8] of the same molecule?
The growth inhibition was 74% (active).

And the growth inhibition ([3]; at 50.0 µM)?
The growth inhibition was 62.9%.

What about the growth inhibition [4, 7] of the same molecule?
The growth inhibition was -6%.

What about the growth inhibition [4, 8] of the same molecule?
Its growth inhibition is 63%.

What about the growth inhibition ([4]; at 50.0 µM) of the same molecule?
Its growth inhibition is 24.4%.

And the growth inhibition [5, 7]?
Its growth inhibition is 0%.

And the growth inhibition [5, 8]?
The growth inhibition was 87% (active).

And the growth inhibition ([5]; at 50.0 µM)?
The growth inhibition was 98.7% (active).

And the growth inhibition [6, 7]?
Its growth inhibition is 2%.

What about the growth inhibition [6, 8] of the same molecule?
Its growth inhibition is 63%.

What about the growth inhibition ([6]; at 50.0 µM) of the same molecule?
Its growth inhibition is 83% (active).

Which results are given for `CCCCCCCCCCCCCCCC(=O)N1CC[N+](C)(C)CC1`?
growth inhibition [1, 7]: 34%; growth inhibition [1, 8]: 99% (active); growth inhibition ([1]; at 50.0 µM): 99.3% (active); growth inhibition [2, 7]: 5%; growth inhibition [2, 8]: 100% (active); growth inhibition ([2]; at 50.0 µM): 99.6% (active); growth inhibition [3, 7]: 73% (active); growth inhibition [3, 8]: 99% (active); growth inhibition ([3]; at 50.0 µM): 60%; growth inhibition [4, 7]: 5%; growth inhibition [4, 8]: 99% (active); growth inhibition ([4]; at 50.0 µM): 98.2% (active); growth inhibition [5, 7]: 16%; growth inhibition [5, 8]: 99% (active); growth inhibition ([5]; at 50.0 µM): 99.2% (active); growth inhibition [6, 7]: -34%; growth inhibition [6, 8]: 99% (active); growth inhibition ([6]; at 50.0 µM): 99.5% (active)

Which results are given for `CCOC(=O)/C(=C\c1ccc(Br)cc1)C(C)=O`?
growth inhibition [1, 7]: 28%; growth inhibition [1, 8]: 98% (active); growth inhibition ([1]; at 50.0 µM): 92.5% (active); growth inhibition [2, 7]: 29%; growth inhibition [2, 8]: 99% (active); growth inhibition ([2]; at 50.0 µM): 94.2% (active); growth inhibition [3, 7]: 48%; growth inhibition [3, 8]: 98% (active); growth inhibition ([3]; at 50.0 µM): 93.5% (active); growth inhibition [4, 7]: 34%; growth inhibition [4, 8]: 98% (active); growth inhibition ([4]; at 50.0 µM): 92.5% (active); growth inhibition [5, 7]: 71% (active); growth inhibition [5, 8]: 99% (active); growth inhibition ([5]; at 50.0 µM): 92.3% (active); growth inhibition [6, 7]: 70% (active); growth inhibition [6, 8]: 99% (active); growth inhibition ([6]; at 50.0 µM): 91.7% (active)

Which growth inhibition [1, 7] does the source give for `CCc1ccccc1NC(=O)C(=O)CC(=O)c1ccc(Cl)s1` here?
The growth inhibition was 1%.

What about the growth inhibition [1, 8] of the same molecule?
Its growth inhibition is 1%.

What about the growth inhibition ([1]; at 50.0 µM) of the same molecule?
The growth inhibition was 45.1%.

What about the growth inhibition [2, 7] of the same molecule?
The growth inhibition was -2%.

What about the growth inhibition [2, 8] of the same molecule?
The growth inhibition was -40%.

What about the growth inhibition ([2]; at 50.0 µM) of the same molecule?
The growth inhibition was 2.6%.

What about the growth inhibition [3, 7] of the same molecule?
Its growth inhibition is -1%.

And the growth inhibition [3, 8]?
Its growth inhibition is 2%.

And the growth inhibition ([3]; at 50.0 µM)?
Its growth inhibition is 6.85%.

And the growth inhibition [4, 7]?
Its growth inhibition is -2%.

What about the growth inhibition [4, 8] of the same molecule?
The growth inhibition was 6%.

And the growth inhibition ([4]; at 50.0 µM)?
Its growth inhibition is 26.2%.

What about the growth inhibition [5, 7] of the same molecule?
The growth inhibition was 2%.

What about the growth inhibition [5, 8] of the same molecule?
Its growth inhibition is 1%.

What about the growth inhibition ([5]; at 50.0 µM) of the same molecule?
Its growth inhibition is -9.55%.

And the growth inhibition [6, 7]?
Its growth inhibition is 0%.

What about the growth inhibition [6, 8] of the same molecule?
The growth inhibition was 5%.

What about the growth inhibition ([6]; at 50.0 µM) of the same molecule?
The growth inhibition was -0.1%.

Which growth inhibition [1, 7] does the source give for `ClC1=C(Cl)C(Cl)(C(Cl)(Cl)Cl)C(Cl)=C1Cl` here?
Its growth inhibition is 99% (active).

And the growth inhibition [1, 8]?
Its growth inhibition is 98% (active).

What about the growth inhibition ([1]; at 50.0 µM) of the same molecule?
Its growth inhibition is 99.6% (active).

And the growth inhibition [2, 7]?
Its growth inhibition is 100% (active).

And the growth inhibition [2, 8]?
The growth inhibition was 99% (active).

What about the growth inhibition ([2]; at 50.0 µM) of the same molecule?
The growth inhibition was 99.6% (active).

What about the growth inhibition [3, 7] of the same molecule?
The growth inhibition was 99% (active).

What about the growth inhibition [3, 8] of the same molecule?
Its growth inhibition is 98% (active).

And the growth inhibition ([3]; at 50.0 µM)?
The growth inhibition was 99.7% (active).

What about the growth inhibition [4, 7] of the same molecule?
The growth inhibition was 99% (active).

What about the growth inhibition [4, 8] of the same molecule?
Its growth inhibition is 98% (active).

And the growth inhibition ([4]; at 50.0 µM)?
The growth inhibition was 99.4% (active).

What about the growth inhibition [5, 7] of the same molecule?
The growth inhibition was 99% (active).

And the growth inhibition [5, 8]?
Its growth inhibition is 98% (active).

What about the growth inhibition ([5]; at 50.0 µM) of the same molecule?
Its growth inhibition is 99.7% (active).

What about the growth inhibition [6, 7] of the same molecule?
The growth inhibition was 99% (active).

And the growth inhibition [6, 8]?
Its growth inhibition is 98% (active).

And the growth inhibition ([6]; at 50.0 µM)?
The growth inhibition was 99.4% (active).

Which growth inhibition [1, 7] does the source give for `O=c1ccnc(Nc2ccc[nH]c2=S)[nH]1` here?
Its growth inhibition is -2%.

And the growth inhibition [1, 8]?
The growth inhibition was -11%.

What about the growth inhibition ([1]; at 50.0 µM) of the same molecule?
The growth inhibition was 3.2%.

And the growth inhibition [2, 7]?
The growth inhibition was 0%.

What about the growth inhibition [2, 8] of the same molecule?
The growth inhibition was -7%.

What about the growth inhibition ([2]; at 50.0 µM) of the same molecule?
The growth inhibition was -3.3%.

What about the growth inhibition [3, 7] of the same molecule?
Its growth inhibition is -1%.

What about the growth inhibition [3, 8] of the same molecule?
The growth inhibition was -7%.

What about the growth inhibition ([3]; at 50.0 µM) of the same molecule?
Its growth inhibition is 46.2%.

What about the growth inhibition [4, 7] of the same molecule?
The growth inhibition was -3%.

And the growth inhibition [4, 8]?
The growth inhibition was -23%.

And the growth inhibition ([4]; at 50.0 µM)?
The growth inhibition was 1.4%.

What about the growth inhibition [5, 7] of the same molecule?
The growth inhibition was 4%.

What about the growth inhibition [5, 8] of the same molecule?
Its growth inhibition is 1%.

And the growth inhibition ([5]; at 50.0 µM)?
The growth inhibition was 8.85%.

And the growth inhibition [6, 7]?
The growth inhibition was -3%.

And the growth inhibition [6, 8]?
The growth inhibition was -16%.

What about the growth inhibition ([6]; at 50.0 µM) of the same molecule?
The growth inhibition was 1.85%.

With `CCC(Sc1ccccc1[N+](=O)[O-])[N+](=O)[O-]` (configuration not stated) as the molecule, how does the growth inhibition [1, 7] read?
Its growth inhibition is 1%.

And the growth inhibition [1, 8]?
Its growth inhibition is 0%.

What about the growth inhibition ([1]; at 50.0 µM) of the same molecule?
Its growth inhibition is 88.7% (active).

What about the growth inhibition [2, 7] of the same molecule?
Its growth inhibition is 0%.

And the growth inhibition [2, 8]?
The growth inhibition was -4%.

What about the growth inhibition ([2]; at 50.0 µM) of the same molecule?
The growth inhibition was 90.8% (active).

What about the growth inhibition [3, 7] of the same molecule?
The growth inhibition was 3%.

And the growth inhibition [3, 8]?
The growth inhibition was -1%.

And the growth inhibition ([3]; at 50.0 µM)?
Its growth inhibition is 49.1%.

What about the growth inhibition [4, 7] of the same molecule?
Its growth inhibition is -2%.

What about the growth inhibition [4, 8] of the same molecule?
Its growth inhibition is -6%.

What about the growth inhibition ([4]; at 50.0 µM) of the same molecule?
The growth inhibition was 43.7%.

And the growth inhibition [5, 7]?
The growth inhibition was 0%.

What about the growth inhibition [5, 8] of the same molecule?
The growth inhibition was -11%.

What about the growth inhibition ([5]; at 50.0 µM) of the same molecule?
The growth inhibition was 97.1% (active).

And the growth inhibition [6, 7]?
Its growth inhibition is -1%.

What about the growth inhibition [6, 8] of the same molecule?
The growth inhibition was 1%.

What about the growth inhibition ([6]; at 50.0 µM) of the same molecule?
The growth inhibition was 55.1%.
